The values below come from PubChem BioAssay (NCATS).

Calls of active or inactive are those of the source.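 The calls were made as follows: active = compounds whose dose series gives a full or clear partial fitted curve of increased nuclear translocation; inconclusive = weak partial curve or effect only at the top dose; inactive = no dose-dependent translocation response.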
Potency is read from the fitted curve at half-maximal effect.

The test deals with Glucocorticoid receptor (Homo sapiens) (UniProt P04150). Description: GR-GFP Redistribution (AID 450). The conditions noted are these: U2OS GR-GFP nuclear translocation, laser cytometry, 2 h.
Sequence of Glucocorticoid receptor (Homo sapiens) (P04150 whole entry, looked up): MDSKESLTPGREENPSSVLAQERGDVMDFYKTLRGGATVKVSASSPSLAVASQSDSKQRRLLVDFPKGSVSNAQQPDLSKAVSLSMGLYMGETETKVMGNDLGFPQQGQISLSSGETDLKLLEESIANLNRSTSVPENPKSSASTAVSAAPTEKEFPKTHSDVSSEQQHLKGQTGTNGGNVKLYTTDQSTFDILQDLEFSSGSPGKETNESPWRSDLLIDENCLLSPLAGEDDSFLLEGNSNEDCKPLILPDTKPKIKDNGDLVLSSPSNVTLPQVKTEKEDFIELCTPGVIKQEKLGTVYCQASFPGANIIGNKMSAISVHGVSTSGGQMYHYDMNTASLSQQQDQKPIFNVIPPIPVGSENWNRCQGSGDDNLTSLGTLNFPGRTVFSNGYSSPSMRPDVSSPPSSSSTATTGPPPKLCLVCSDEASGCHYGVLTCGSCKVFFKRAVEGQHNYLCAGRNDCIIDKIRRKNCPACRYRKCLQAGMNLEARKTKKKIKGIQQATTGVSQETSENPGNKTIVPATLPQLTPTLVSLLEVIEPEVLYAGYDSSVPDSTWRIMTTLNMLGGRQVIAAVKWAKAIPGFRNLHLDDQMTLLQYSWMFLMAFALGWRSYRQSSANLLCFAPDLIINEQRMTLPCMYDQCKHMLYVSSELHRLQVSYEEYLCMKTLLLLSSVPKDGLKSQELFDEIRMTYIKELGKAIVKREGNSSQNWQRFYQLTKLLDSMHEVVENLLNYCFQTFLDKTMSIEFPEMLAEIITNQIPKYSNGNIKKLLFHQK
As to `O=C(O)/C(Cc1cn[nH]n1)=N\O`, the Potency was > 46 µM (inactive).

With `O=C(O)C(=Cc1ccnc2ccccc12)C(=O)O`, the Potency was > 46 µM (inactive).

Turning to `Cn1c(=O)c2c(ncn2CCSS(=O)(=O)O)n(C)c1=O`, the Potency was > 46 µM (inactive).

For `C=CCNS(=O)(=O)c1ncnc2nc[nH]c12`, the Potency is > 46 µM (inactive). With `CN1CCN(CCCNN)CC1`, the Potency was > 46 µM (inactive). For the molecule `c1ccc(CN2COc3c(ccc4c5c(ccc34)CN(Cc3ccccc3)CO5)C2)cc1`, the Potency was > 46 µM (inactive). As for `CCCS(=O)(=O)O`, the figure is > 46 µM (inactive); as for `CC(=O)CSCc1ccccn1`, > 46 µM (inactive). On to `CC(C)[C@H](Nc1ncnc2nc[nH]c12)C(=O)O`, for which the Potency is > 46 µM (inactive). The same measure for `Nc1nc2c(ncn2[C@H]2CC[C@@H](CO)O2)c(=O)n1C(=O)c1ccccc1`: > 46 µM (inactive); for `CC1=C(/C=C\C(=O)O)C(C)(C)CCC1`: > 46 µM (inactive); for `C[n+]1cccc(/C=C\c2ccc3cccc(O)c3n2)c1`: > 46 µM (inactive). With `COc1ccc(Br)c2c1C[C@H](C(=O)O)CC2`, the Potency was > 46 µM (inactive).

`COC(=O)c1cc(-c2ccc3ccccc3c2)[nH]c(=O)c1C#N`: the Potency was > 46 µM (inactive). On to `O=C(O)[C@H]1O[C@H]1C(=O)O`, for which the Potency was > 46 µM (inactive). As for `COc1cc(C(=O)O)c([N+](=O)[O-])c(OC)c1OC`, the Potency was > 46 µM (inactive). On to `C[C@H](NCCN(C)C)[C@@H]1CCC2C3CCc4cc(O)ccc4[C@H]3CCC21C` (stereo partly drawn), for which the Potency was > 46 µM (inactive). As to `O=C(O)/C(Cc1ccc([N+](=O)[O-])cc1)=N/O`, the Potency was > 46 µM (inactive).
